Out of some 290,000 compounds screened, about 2,100 (0.72%) were called active. Not shown: some 4% with an inconclusive outcome. The list comes from a sample in which actives are over-represented; it also holds similar structures and randomly drawn compounds. A number with no mark means an inactive call. The call rests on the fitted dose curve; in most records, active means well fitted inhibition curve with a large enough effect; inconclusive means small, poorly fitted or top-dose-only effect, or effect the other way; inactive means flat fitted curve, though single readings scatter.
Each compound was assayed against Fructose-bisphosphate aldolase (Giardia intestinalis (strain ATCC 50803 / WB clone C6)) (UniProt A8B2U2) (assay: qHTS Assay for Inhibitors of Fructose-1,6-bisphosphate Aldolase from Giardia Lamblia). Settings: purified Giardia FBPA; series mostly up to 59.6 µM; activity, negative = inhibition: at the top concentration.
Fructose-bisphosphate aldolase (Giardia intestinalis (strain ATCC 50803 / WB clone C6)), sequence (A8B2U2 whole entry, looked up): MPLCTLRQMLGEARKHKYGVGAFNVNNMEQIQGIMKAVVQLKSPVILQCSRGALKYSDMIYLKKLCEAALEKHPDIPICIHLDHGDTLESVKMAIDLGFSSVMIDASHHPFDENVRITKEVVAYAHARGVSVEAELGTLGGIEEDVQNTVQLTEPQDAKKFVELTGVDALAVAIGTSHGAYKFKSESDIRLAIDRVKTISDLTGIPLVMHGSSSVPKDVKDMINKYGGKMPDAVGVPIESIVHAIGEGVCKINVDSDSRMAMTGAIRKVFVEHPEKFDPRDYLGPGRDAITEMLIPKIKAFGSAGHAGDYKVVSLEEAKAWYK
Method in brief: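 Giardia FBPA (40 nM reagent) was preincubated 10 min at RT with compound (up to 57.5 uM final), then substrate plus GAPDH/TPI/NAD/arsenate coupling system with diaphorase/resazurin was added; resorufin fluorescence (525/598 nm) was read after 20 min.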
Further: nearly all actives have a fitted effect of over 55% in size.
On the % scale 0 is the no-effect control and ±100 the full control effect; potency means the concentration at half of the fitted maximal effect.

Compound | activity, negative = inhibition | Potency
COc1cc(C(=S)N2CCOCC2)cc(OC)c1OC(=O)c1ccc([N+](=O)[O-])cc1[N+](=O)[O-] | -13.1% | 
Cc1ccc(C(=O)Nc2cccc3ncccc23)cc1[N+](=O)[O-] | -3.73% | 
Cc1ccc(N(Cc2cc(=O)[nH]c3ccccc23)C(=O)CCl)cc1 | -5.08% | 
NC(=O)CC(NC(=O)Cc1ccc(Br)cc1)c1ccc(NC2CC3CCC2C3)c([N+](=O)[O-])c1 (stereo unspecified) | -10.4% | 
COc1ccc(C2Oc3c(I)c(OC)cc(OC)c3CC2O)cc1OC (stereo unspecified) | 7.26% | 
Cc1cc(C)nc(N/N=C/c2ccc([N+](=O)[O-])o2)n1 |  | 28.2 µM (active)
COc1ccc(-c2csc(Nc3ccccn3)n2)cc1 | -13.5% | 
CCOc1cc(-c2cc(-c3ccc(NC(C)=O)cc3)nc(N)c2C#N)ccc1O | -3.5% | 
O=C(NC(=S)Nc1ccc(S(=O)(=O)Nc2ncccn2)cc1)c1cccc(Br)c1 | 1.97% | 
CC1CCCN(S(=O)(=O)c2ccc(C(=O)Nc3nnc(-c4ccncc4)o3)cc2)C1 (stereo unspecified) |  | 7.06 µM (active)
O=C(NCCCc1ccccc1)c1cc(COc2c(F)cccc2F)on1 | -2.9% | 
CCOc1ccc(OCC)c(NC(=O)CCS(=O)(=O)c2ccc(C)cc2)c1 | 7.51% | 
CSc1ccc(S(=O)(=O)N2CCC(C(=O)NCCc3ccccc3)CC2)cc1 | 10.5% | 
O=C(Nc1ccccc1)/C(=C\c1ccco1)NC(=O)c1ccco1 | -17.9% | 
O=S(=O)(Nc1ccc2cn[nH]c2c1)c1ccccc1 | -18.7% | 
Cc1[nH]c(C)c(S(=O)(=O)N2CCC(C)CC2)c1C(=O)N1CCCC1 | 0.103% | 
COc1ccc(C)cc1N(CC(=O)N1CCCC1)S(=O)(=O)c1ccccc1 | 8.2% | 
CCOc1ccc(N(C)Cc2cc(=O)oc3ccc(OC)cc23)cc1 | 6.29% | 
O=C(O)Cn1c(Cc2ccccc2)nc2ccccc21 |  | 28.2 µM (active)
Cc1ccc(C(=O)Nc2nnc(C3=COCCO3)o2)cc1C |  | 31.6 µM (active)
CCN1CCN(C(=O)C2CCCN(S(=O)(=O)c3ccc(OC)c(OC)c3)C2)CC1 (stereo unspecified) | 5.43% | 
COc1ccc(CCNCc2c(-c3ccccc3)n(C)c3ccccc23)cc1 | -29.6% | 
CS(=O)(=O)N1CCc2cc(C(=O)Nc3ccccc3Br)ccc21 | 10.4% | 
COc1ccc(C2=Nn3c(nnc3-c3ccccc3O)SC2)cc1 | 5.11% | 

Compound | activity, negative = inhibition | Potency
COC(=O)c1c(NC(=O)COc2ccc(Cl)cc2Cl)sc2c1CC(C)(C)NC2(C)C | -0.396% | 
CCCCN1C(=O)C(C)=C(C)C1OCCc1ccc(OC)c(OC)c1 (stereo unspecified) | 4.28% | 
CC(=O)c1nc2ccccc2n1Cc1ccccc1 | -5.52% | 
C#CCN1C(=O)C(O)(CC(=O)c2cc(OC)ccc2OC)c2ccccc21 (stereo unspecified) |  | inactive
COc1ccc(C2=NN(C(=O)c3ccccc3C(=O)O)C(c3ccccc3O)C2)cc1 (stereo unspecified) | 12.5% | 
COc1cc(OC)c(C(=S)N2CCCC2)cc1OC | -20.3% | 
Cc1nnc(SCC2=C(C(=O)O)N3C(=O)C(NC(=O)Cn4nc(C)c(Cl)c4C)C3SC2)s1 (stereo unspecified) |  | 22.3 µM (active)
Cc1ccc(C(=O)NCC(=O)OCc2nnc(-c3ccccc3)o2)cc1 | 5.28% | 
Cc1cc2[nH]ncc2cc1NC(=S)NC(=O)c1ccccc1 | -10.8% | 
C/C(=N\NC(=O)c1cccc([N+](=O)[O-])c1)c1cccnc1 | -13.4% | 
COc1ccc(CNC(=O)c2cc(=O)c3c(C)cc(C)cc3o2)cc1 | -2.56% | 
N#Cc1c(N2CCCCC2)nc(N)c2c(N)nc(SCC(=O)O)cc12 |  | 12.6 µM (active)
c1ccc2c(c1)CCc1snnc1-2 | 2.66% | 
O=C(CNC(=O)COc1ccccc1)NCCc1ccccn1 | 5.88% | 
CC(=O)OCCN(CCCn1c(-c2ccncc2)nc2ccccc21)c1nc(-c2ccc(C)cc2)cs1 | -10.8% | 
Cc1c(Cl)cccc1NC(=S)NCC(O)c1ccccc1 (stereo unspecified) | 0.0635% | 
Cc1cc(C)c(C#N)c(N2CCC(C(N)=O)CC2)n1 | 4.78% | 
CSc1nnc(C2CCCN(CC(=O)Nc3ccccc3N3CCOCC3)C2)n1C(C)C (stereo unspecified) | 13.2% | 
C=C(C)CNC(=S)N/N=C/c1ccccc1OCC(=O)O |  | 17.7 µM (active)
Cc1nnc(SCC(=O)NC2CCCC2)s1 | -2.13% | 
O=C(N/N=C/c1ccccn1)c1cccnc1 |  | 4.46 µM (active)
O=[N+]([O-])c1ccc(N(CCO)Cc2ccccc2)c([N+](=O)[O-])c1 | 7.03% | 
CCCC1=Nc2cc(C(=O)NCCN3CCCC3)ccc2Sc2ccccc21 | -13.9% | 
O=C(Nc1nnc(-c2ccco2)o1)c1ccc(S(=O)(=O)N2CCOCC2)cc1 |  | 17.7 µM (active)

Compound | activity, negative = inhibition | Potency
Cc1ccccc1OCC(=O)Nc1nnc(S(=O)(=O)N2CCCC2)s1 | 0.701% | 
COC(=O)c1ccccc1NC(=O)C1CCN(C(=O)N2CCOc3ccccc32)CC1 | -3.52% | 
C=CCOc1ccccc1/C=N/NC(=O)Cc1ccccc1 | 9.96% | 
COc1ccc(Cl)cc1C(=O)NNC(=O)c1nc2nc(C)cc(C)n2n1 |  | 17.7 µM (active)
COCCCNCCOCCOc1ccc(Cl)cc1Br | -23.6% | 
COc1ccc(C(=O)NC(=S)N2CCCCC2c2cccnc2)cc1OC (stereo unspecified) |  | 3.55 µM (active)
Cc1nc(N2CCOCC2)sc1C(=O)NN |  | 12.6 µM (active)
CN(C)CCOc1ccc(Cl)cc1C(C)(C)C |  | 14.1 µM (active)
Cc1ccc(CNC(=O)C2CCCN2S(=O)(=O)c2ccc3c(c2)C(C)(C)C(=O)N3C)cc1 (stereo unspecified) | -6.54% | 
Cn1c(CCCOc2ccc(Cl)cc2Cl)n[nH]c1=S | -0.566% | 
CCCOC1CCCN(C(=O)c2cc(COc3cncc(Cl)c3)on2)C1 (stereo unspecified) | 9.73% | 
Cc1ccc(C)c(N2CCN(S(=O)(=O)c3c(C)[nH]c(C)c3C(=O)N3CCCC3)CC2)c1 | 6.26% | 
CCCOc1ccc(-c2c(C(=O)N/N=C/c3ccco3)nnn2-c2nonc2N)cc1 | 7.42% | 
Cc1nc2cc(C(F)(F)F)ccc2n1CCNc1nc(-c2cc(Cl)c(N)c(Cl)c2)cs1 | -7.4% | 
CCOC(OCC)c1ccc(/C=C\c2nccc(N)n2)cc1 | -5.31% | 
O=c1c(O)c(Br)ccc2c(Br)c(O)c(O)c(O)c12 |  | 11.2 µM (active)
Cc1cc(C(=O)N/N=C/c2ccc(N3CCOCC3)cc2)c(C)o1 | -0.673% | 
O=C(Nc1ccc([N+](=O)[O-])cc1)OCCc1ccccn1 | 6.01% | 
O=c1o[nH]c(-c2ccccc2)c1N=Nc1c(F)cccc1Cl | -7.28% | 
CSc1n[nH]c(=S)n1N |  | 19.9 µM (active)
C=CCNC(=S)N/N=C/c1ccc(C)s1 | 5.8% | 
C=C(Br)Cn1c(CCCC)nc2ccccc21 | 8.1% | 
COc1ccc(-c2cn[nH]c2-c2ccc(OC)cc2)cc1 | -0.709% | 

Reference: PubChem BioAssay AID2451 (National Center for Advancing Translational Sciences (NCATS), 2010)
